Among the data in PubChem BioAssay (EPA / NIEHS) are outcome and AC50 values, retold here.

Inconclusive results are not listed. The source made the active and inactive calls. Rule for the calls, unless noted: active = hit-call score of the fitted dose curve at least 0.9, where 1 is the maximum; inconclusive = response in the unintended direction; inactive = score below 0.9.

The nature of assay [1]: ATG_PPRE_CIS: Attagene CIS-FACTORIAL HepG2 Assay for human Peroxisome Proliferator-activated Response Element (PPRE) (AID 2282958; active = hit-call score of the fitted dose curve at least 0.9, where 1 is the maximum; inactive = score below 0.9). Particulars: HepG2 PPRE cis-element reporter, Attagene transcription factor profiling; actives raise or lower the signal. In a few lines:
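Endogenous PPRE-driven transcription is measured in HepG2 cells carrying transfected multi-reporter constructs. Reporter transcripts are quantified by RT-PCR, HpaI digestion and capillary electrophoresis 24 h after dosing. DMSO baseline, bidirectional fit.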

A short description of assay [2]: ATG_VDRE_CIS: Attagene CIS-FACTORIAL HepG2 Assay for human Vitamin D Receptor Element (VDRE) (AID 2282968; active = hit-call score of the fitted dose curve at least 0.9, where 1 is the maximum; inactive = score below 0.9). Conditions: HepG2 VDRE cis-reporter transcription, actives raise or lower the signal. In a few lines: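 Steps: transfect HepG2 with multiple reporter transcription units; dose chemicals 24 h; isolate RNA; RT-PCR; label with 6-FAM primer extension; HpaI digest; capillary electrophoresis. Curves fitted both directions against DMSO.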

Assay [3] is described as follows: ATG_M_19_TRANS: Attagene TRANS-FACTORIAL HepG2 Assay for M19 Transcription Factor (Internal Marker) (AID 2282974). Particulars: HepG2 Attagene TRANS-FACTORIAL M19 internal marker reporter. In a few lines: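 Background-control readout: after 24 h chemical exposure of transfected HepG2 carrying GAL4-driven reporter units, RNA was reverse-transcribed, amplified, fluorescently labeled and sized by capillary electrophoresis; gain-of-signal fit against DMSO.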

A short description of assay [4]: ATG_GAL4_TRANS: Attagene TRANS-FACTORIAL HepG2 Assay for GAL4 (Internal Marker) (AID 2282976). Conditions: HepG2 Attagene TRANS GAL4 internal marker reporter. In a few lines:
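First, HepG2 cells were transfected with reporter units under GAL4-UAS control. Next, they were treated with chemical for 24 h. Finally, RNA was reverse-transcribed, PCR-amplified, FAM-labelled and resolved by capillary electrophoresis, with induction scored against DMSO.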

The target in assay [5] is Glucocorticoid receptor (Homo sapiens) (UniProt P04150). As to the kind of experiment: ATG_GR_TRANS: Attagene TRANS-FACTORIAL HepG2 Assay for human Glucocorticoid Receptor (GR) (AID 2282978).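 Note: activators score as hits since higher reporter transcript over DMSO is fitted.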 Particulars: HepG2 Attagene TRANS GR reporter, mRNA transcription. In a few lines: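 Readout is reporter transcript from a chimeric GR-Gal4 acting on GAL4-UAS in transfected human HepG2 liver cells after 24 h exposure, quantified by RT-PCR and capillary electrophoresis. Activation fitted upward against DMSO.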

For assay [6], the target named is Oxysterols receptor LXR-alpha (Homo sapiens) (UniProt Q13133). Kind of assay: ATG_LXRa_TRANS: Attagene TRANS-FACTORIAL HepG2 Assay for human Liver X Receptor alpha (LXRa) (AID 2282980). Conditions: HepG2 Attagene TRANS reporter, LXRa transactivation. In a few lines:
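Transfect HepG2 with GAL4-UAS multiplex reporter constructs (TRANS format, chimeric receptor-GAL4); treat 24 h; extract RNA, reverse-transcribe, PCR-amplify, FAM-label, HpaI-digest; resolve fragments by capillary electrophoresis. Upward response vs DMSO.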

Assay [7] is described as follows: ATG_M_06_TRANS: Attagene TRANS-FACTORIAL HepG2 Assay for M06 Transcription Factor (Internal Marker) (AID 2282983).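 Note: reporter transcript level by RT-PCR then capillary electrophoresis fluorescence.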 Conditions: HepG2 Attagene TRANS M06 internal marker reporter. In a few lines:
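Background control endpoint: reporter mRNA from transiently transfected HepG2 after 24 h dosing, detected by RT-PCR with capillary electrophoresis fluorescence. Analysed for gain versus DMSO.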

The target of assay [8] is Peroxisome proliferator-activated receptor gamma (Homo sapiens) (UniProt P37231). Kind of assay: ATG_PPARg_TRANS: Attagene TRANS-FACTORIAL HepG2 Assay for human Peroxisome Proliferator-activated Receptor-gamma (PPARg) (AID 2283007). In a few lines: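 After 24 h of chemical exposure, transfected HepG2 cells carrying PPARγ-Gal4 chimera reporter constructs are lysed for RNA. Reporter transcripts are measured by RT-PCR and capillary electrophoresis with fluorescent labelling, and gain of signal is fitted versus DMSO.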

For assay [9], the target named is human Thyroid Receptor alpha (THRa1), THRA (gene 7067) (UniProt P10827). Kind of assay: ATG_THRa1_TRANS: Attagene TRANS-FACTORIAL HepG2 Assay for human Thyroid Receptor alpha (THRa1) (AID 2283014). In a few lines: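 Reporter transcript induction, read by capillary electrophoresis of 6-FAM-labelled RT-PCR products, reflects activity of a transfected THRa1-Gal4 fusion in HepG2 liver cells. Cells were dosed for 24 h; activity was fitted in the positive direction against DMSO.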

Assay [10] addresses human Vitamin D Receptor (VDR), VDR (gene 7421) (UniProt P11473). Kind of assay: ATG_VDR_TRANS: Attagene TRANS-FACTORIAL HepG2 Assay for human Vitamin D Receptor (VDR) (AID 2283022). In a few lines: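 Steps: transfect HepG2 with GAL4-UAS-driven reporter constructs; dose compounds 24 h; isolate RNA, reverse-transcribe, PCR-amplify with 6-FAM-labelled primer extension and HpaI digestion; quantify fragments by capillary electrophoresis relative to DMSO.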

Assay [11] is described as follows: ACEA_ER_AUC_viability: ACEA Biosciences xCELLigence Real-Time Cell Analysis on Estrogen Receptor Agonism for Viability (AID 2283782).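 Note: hit means loss of impedance signal meaning reduced cell growth or viability.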 In a few lines: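 Continuous-exposure impedance cell analysis uses T-47D cells in charcoal-stripped serum, eight 1:4 dilutions topping at 100 uM final, biological duplicate. Area under the growth curve at 80 h is fitted against DMSO baseline.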

Assay [12] is described as follows: CCTE_Harrill_HTTr_Viability_MCF7: CCTE's 6-hour Cell Viability Assessment for the High-Throughput Transcriptomics (HTTr) Platform, in MCF-7 cells cultured in DMEM + 10% fetal bovine serum, Harrill Lab (AID 2284010; active = hit-call score of the fitted dose curve at least 0.9, where 1 is the maximum; inactive = score below 0.9). In a few lines: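 Read-out is propidium iodide gain of signal by high-content imaging, reflecting membrane integrity loss. Measurements are taken 6 h after dosing, eight concentrations per chemical, with DMSO serving as baseline for bidirectional curve fitting.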

Assay [13] is described as follows: CCTE_Harrill_HTTr_Apoptosis_MCF7: CCTE's 6-hour Apoptosis Assessment for the High-Throughput Transcriptomics (HTTr) Platform, in MCF-7 cells cultured in DMEM + 10% fetal bovine serum, Harrill Lab (AID 2284011; active = hit-call score of the fitted dose curve at least 0.9, where 1 is the maximum; inactive = score below 0.9). In a few lines: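 MCF-7 (DMEM + 10% FBS), 384-well; 8-pt dilution series, 6 h chemical exposure; caspase-3/7 activation via CellEvent Caspase 3/7 Green, HCI; bidirectional fit vs DMSO.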

Assay [14] concerns the target Nuclear receptor subfamily 1 group I member 3 (Homo sapiens) (UniProt Q14994). Kind of assay: ATG_CAR_TRANS: Attagene TRANS-FACTORIAL HepG2 Assay for human Constitutive Androstane Receptor (CAR) (AID 2282969).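 Note: activators raise reporter mRNA above DMSO so AC50 marks induction.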 Particulars: HepG2 Attagene TRANS-FACTORIAL CAR reporter. In a few lines: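 Steps: transient transfection of HepG2 with multiple GAL4-UAS reporter units; 24 h compound incubation; RNA isolation, RT-PCR, 6-FAM primer extension, HpaI digest; capillary electrophoresis. Gain-of-signal relative to DMSO negative control.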

In assay [15] the target is Oxysterols receptor LXR-beta (Homo sapiens) (UniProt P55055). Kind of assay: ATG_LXRb_TRANS: Attagene TRANS-FACTORIAL HepG2 Assay for human Liver X Receptor beta (LXRb) (AID 2282981). Particulars: HepG2 Attagene TRANS GAL4-LXRb reporter, mRNA. In a few lines:
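Measures induction of a Gal4-driven reporter transcript in HepG2 cells expressing an exogenous LXRb-Gal4 fusion. Cells are exposed to compound for 24 h before RNA isolation and RT-PCR with capillary electrophoresis detection.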

Assay [16] concerns the target human Peroxisome Proliferator-activated Receptor delta (PPARd), PPARD (gene 5467) (UniProt Q03181). As to the kind of experiment: ATG_PPARd_TRANS: Attagene TRANS-FACTORIAL HepG2 Assay for human Peroxisome Proliferator-activated Receptor delta (PPARd) (AID 2283002). In a few lines: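 HepG2 cells transiently transfected with multiplexed GAL4-UAS reporter units and exogenous chimeric NR-Gal4 proteins; 24 h compound exposure. Reporter mRNA measured by RT-PCR, 6-FAM labelling, HpaI digestion and capillary electrophoresis; gain of signal versus DMSO.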

The target of assay [17] is Retinoic acid receptor RXR-alpha (Homo sapiens) (UniProt P19793). Kind of assay: ATG_RXRa_TRANS: Attagene TRANS-FACTORIAL HepG2 Assay for human Retinoid X Receptor alpha (RXRa) (AID 2283012). In a few lines:
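Measures exogenous chimeric NR-GAL4 activity in transfected HepG2 liver cells after 24 h of dosing. Induced reporter mRNA was detected by RT-PCR with capillary electrophoresis, and gain of signal was analysed against DMSO.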

Assay [18] is described as follows: TOX21_p53_BLA_p4_viability: Viability Assessment in the Tox21 HCT-116 p53 Agonism Beta-lactamase Assay, Phase 4 (AID 2283597).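 Note: hits lower the luminescence signal meaning cytotoxicity.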 In a few lines: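 Readout: ATP luminescence (CellTiter-Glo), measured 30 min after reagent addition at RT. The reagent followed a 2 h CCF4-AM incubation, and the cells had been exposed to compound for 16 h at 37C.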
Assay [19] deals with human RAR-related Orphan Receptor beta (RORb), RORB (gene 6096) (UniProt Q92753). Kind of assay: ATG_RORb_TRANS: Attagene TRANS-FACTORIAL HepG2 Assay for human RAR-related Orphan Receptor beta (RORb) (AID 2283010). In a few lines: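 Transfect HepG2 with multiple GAL4-UAS reporter transcription units; dose chemicals for 24 h; isolate RNA, reverse-transcribe and PCR-amplify reporter sequences; label, digest and resolve fragments by capillary electrophoresis; fit increases relative to DMSO.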

Assay [20] addresses Bile acid receptor (Homo sapiens) (UniProt Q96RI1). As to the kind of experiment: ATG_FXR_TRANS: Attagene TRANS-FACTORIAL HepG2 Assay for Farnesoid X Receptor (FXR) (AID 2282979).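 Note: hits raise reporter mRNA above DMSO so AC50 marks FXR activation.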 Conditions: HepG2 Attagene TRANS FXR-GAL4 reporter transcription. In a few lines:
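Transient transfection of HepG2 with multiplexed GAL4-UAS reporter units; exogenous FXR-GAL4 chimera. Dose 24 h → TriZol RNA → oligo(dT) RT → PCR, 6-FAM primer extension, HpaI cut → CE. Gain vs DMSO.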

Sequence of Nuclear receptor subfamily 1 group I member 3 (Homo sapiens) (Q14994 whole entry, looked up, the tested form may be a part): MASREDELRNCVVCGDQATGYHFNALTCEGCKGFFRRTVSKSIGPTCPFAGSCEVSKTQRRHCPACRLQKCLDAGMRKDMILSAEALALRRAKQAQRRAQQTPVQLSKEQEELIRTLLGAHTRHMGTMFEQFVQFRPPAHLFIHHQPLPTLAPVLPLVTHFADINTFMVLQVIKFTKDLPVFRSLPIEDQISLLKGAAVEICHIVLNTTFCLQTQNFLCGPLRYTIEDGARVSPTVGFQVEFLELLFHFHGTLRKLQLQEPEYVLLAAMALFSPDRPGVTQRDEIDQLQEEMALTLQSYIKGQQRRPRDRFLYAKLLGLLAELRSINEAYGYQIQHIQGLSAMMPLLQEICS
Sequence of human RAR-related Orphan Receptor beta (RORb), RORB (gene 6096) (Q92753 whole entry, looked up, the tested form may be a part): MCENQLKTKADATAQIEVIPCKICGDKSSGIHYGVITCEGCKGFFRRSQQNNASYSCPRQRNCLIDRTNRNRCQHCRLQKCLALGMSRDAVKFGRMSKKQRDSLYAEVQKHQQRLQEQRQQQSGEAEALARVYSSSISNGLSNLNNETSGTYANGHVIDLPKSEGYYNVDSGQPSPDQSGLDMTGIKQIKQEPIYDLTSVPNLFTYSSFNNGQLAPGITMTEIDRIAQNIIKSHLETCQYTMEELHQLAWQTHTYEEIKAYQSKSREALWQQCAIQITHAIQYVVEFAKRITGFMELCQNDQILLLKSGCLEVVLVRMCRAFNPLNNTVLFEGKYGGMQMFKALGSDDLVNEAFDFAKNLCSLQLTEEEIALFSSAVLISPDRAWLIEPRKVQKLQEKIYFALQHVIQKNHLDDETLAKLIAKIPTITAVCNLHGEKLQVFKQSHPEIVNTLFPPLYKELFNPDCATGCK
Sequence of human Peroxisome Proliferator-activated Receptor delta (PPARd), PPARD (gene 5467) (Q03181 whole entry, looked up, the tested form may be a part): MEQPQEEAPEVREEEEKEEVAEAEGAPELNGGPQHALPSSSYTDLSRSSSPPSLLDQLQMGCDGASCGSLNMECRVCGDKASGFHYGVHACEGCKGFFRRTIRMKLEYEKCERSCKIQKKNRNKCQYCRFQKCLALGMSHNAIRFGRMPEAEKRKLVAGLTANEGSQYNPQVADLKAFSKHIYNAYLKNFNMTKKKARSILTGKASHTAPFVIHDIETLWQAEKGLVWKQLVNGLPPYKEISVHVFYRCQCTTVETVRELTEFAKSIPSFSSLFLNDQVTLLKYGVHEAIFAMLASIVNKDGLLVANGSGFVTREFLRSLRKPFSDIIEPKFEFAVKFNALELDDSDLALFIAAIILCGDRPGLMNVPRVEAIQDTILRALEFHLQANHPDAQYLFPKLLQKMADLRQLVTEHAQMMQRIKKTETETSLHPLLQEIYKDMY
Sequence of Oxysterols receptor LXR-alpha (Homo sapiens) (Q13133 whole entry, looked up, the tested form may be a part): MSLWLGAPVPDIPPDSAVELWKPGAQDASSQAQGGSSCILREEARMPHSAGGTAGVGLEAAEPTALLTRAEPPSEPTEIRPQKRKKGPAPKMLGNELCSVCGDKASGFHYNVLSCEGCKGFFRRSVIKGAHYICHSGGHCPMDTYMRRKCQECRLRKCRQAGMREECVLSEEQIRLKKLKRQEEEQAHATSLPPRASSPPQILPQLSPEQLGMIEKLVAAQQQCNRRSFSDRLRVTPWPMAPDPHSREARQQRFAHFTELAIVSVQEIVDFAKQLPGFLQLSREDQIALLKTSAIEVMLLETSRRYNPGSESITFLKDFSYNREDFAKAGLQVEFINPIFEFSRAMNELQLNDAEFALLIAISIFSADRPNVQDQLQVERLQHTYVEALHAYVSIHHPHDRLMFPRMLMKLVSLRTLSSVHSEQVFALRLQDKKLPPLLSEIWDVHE
Sequence of human Vitamin D Receptor (VDR), VDR (gene 7421) (P11473 whole entry, looked up, the tested form may be a part): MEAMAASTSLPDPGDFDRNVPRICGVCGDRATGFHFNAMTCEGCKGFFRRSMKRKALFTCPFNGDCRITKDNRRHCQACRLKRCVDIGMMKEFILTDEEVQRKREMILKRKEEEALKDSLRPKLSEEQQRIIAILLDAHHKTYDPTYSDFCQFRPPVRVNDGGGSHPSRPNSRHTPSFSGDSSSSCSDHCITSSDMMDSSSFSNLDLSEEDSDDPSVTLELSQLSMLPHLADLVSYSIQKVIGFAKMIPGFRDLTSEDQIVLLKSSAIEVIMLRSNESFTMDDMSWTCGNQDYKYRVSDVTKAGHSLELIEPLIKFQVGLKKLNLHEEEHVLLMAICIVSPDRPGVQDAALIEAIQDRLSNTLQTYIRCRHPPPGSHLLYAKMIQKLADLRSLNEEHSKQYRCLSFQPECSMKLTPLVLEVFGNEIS
Sequence of Oxysterols receptor LXR-beta (Homo sapiens) (P55055 whole entry, looked up, the tested form may be a part): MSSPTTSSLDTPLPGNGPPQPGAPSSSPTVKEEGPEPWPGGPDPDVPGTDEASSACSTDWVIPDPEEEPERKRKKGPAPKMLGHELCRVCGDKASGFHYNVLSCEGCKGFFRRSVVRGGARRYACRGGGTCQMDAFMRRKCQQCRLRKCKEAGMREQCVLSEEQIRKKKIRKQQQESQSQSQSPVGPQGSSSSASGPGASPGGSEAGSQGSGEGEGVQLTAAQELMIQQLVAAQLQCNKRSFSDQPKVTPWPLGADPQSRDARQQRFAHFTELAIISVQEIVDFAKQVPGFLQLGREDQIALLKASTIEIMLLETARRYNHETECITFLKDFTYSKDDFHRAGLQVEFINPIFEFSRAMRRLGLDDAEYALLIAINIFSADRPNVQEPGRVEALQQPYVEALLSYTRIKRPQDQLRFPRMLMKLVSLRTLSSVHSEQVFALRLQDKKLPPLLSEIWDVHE
Sequence of Glucocorticoid receptor (Homo sapiens) (P04150 whole entry, looked up, the tested form may be a part): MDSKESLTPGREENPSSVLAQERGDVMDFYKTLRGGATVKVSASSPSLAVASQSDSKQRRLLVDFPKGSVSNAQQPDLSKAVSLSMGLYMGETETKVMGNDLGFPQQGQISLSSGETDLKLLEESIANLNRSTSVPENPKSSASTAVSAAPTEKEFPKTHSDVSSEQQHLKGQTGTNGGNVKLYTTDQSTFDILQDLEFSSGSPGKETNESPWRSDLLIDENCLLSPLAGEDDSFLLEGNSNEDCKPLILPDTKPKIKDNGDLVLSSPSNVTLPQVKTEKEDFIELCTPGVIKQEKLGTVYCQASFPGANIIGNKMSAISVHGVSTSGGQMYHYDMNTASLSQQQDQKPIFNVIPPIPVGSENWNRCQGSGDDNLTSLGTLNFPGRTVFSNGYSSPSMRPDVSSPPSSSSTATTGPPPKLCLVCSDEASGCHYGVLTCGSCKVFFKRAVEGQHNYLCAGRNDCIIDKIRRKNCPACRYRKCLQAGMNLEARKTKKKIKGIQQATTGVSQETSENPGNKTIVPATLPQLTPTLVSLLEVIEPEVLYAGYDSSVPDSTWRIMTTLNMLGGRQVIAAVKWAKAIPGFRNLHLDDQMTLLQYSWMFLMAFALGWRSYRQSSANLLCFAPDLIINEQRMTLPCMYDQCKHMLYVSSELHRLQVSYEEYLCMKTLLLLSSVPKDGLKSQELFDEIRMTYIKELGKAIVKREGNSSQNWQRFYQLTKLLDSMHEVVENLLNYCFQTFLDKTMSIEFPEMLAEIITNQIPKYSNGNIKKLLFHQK
Sequence of Peroxisome proliferator-activated receptor gamma (Homo sapiens) (P37231 whole entry, looked up, the tested form may be a part): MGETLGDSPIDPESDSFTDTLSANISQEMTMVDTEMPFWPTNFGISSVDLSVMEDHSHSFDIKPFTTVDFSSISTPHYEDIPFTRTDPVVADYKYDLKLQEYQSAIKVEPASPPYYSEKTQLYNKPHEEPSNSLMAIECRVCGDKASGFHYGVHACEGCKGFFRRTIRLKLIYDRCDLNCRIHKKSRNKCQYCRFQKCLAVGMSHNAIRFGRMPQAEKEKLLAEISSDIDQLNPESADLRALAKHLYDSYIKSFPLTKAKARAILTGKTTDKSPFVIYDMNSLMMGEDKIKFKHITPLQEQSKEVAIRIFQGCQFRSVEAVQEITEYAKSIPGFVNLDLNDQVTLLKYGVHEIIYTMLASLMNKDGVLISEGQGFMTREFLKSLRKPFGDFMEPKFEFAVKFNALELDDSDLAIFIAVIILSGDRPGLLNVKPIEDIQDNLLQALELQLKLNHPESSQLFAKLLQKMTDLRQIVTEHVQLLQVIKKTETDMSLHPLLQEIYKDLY
Sequence of human Thyroid Receptor alpha (THRa1), THRA (gene 7067) (P10827 whole entry, looked up, the tested form may be a part): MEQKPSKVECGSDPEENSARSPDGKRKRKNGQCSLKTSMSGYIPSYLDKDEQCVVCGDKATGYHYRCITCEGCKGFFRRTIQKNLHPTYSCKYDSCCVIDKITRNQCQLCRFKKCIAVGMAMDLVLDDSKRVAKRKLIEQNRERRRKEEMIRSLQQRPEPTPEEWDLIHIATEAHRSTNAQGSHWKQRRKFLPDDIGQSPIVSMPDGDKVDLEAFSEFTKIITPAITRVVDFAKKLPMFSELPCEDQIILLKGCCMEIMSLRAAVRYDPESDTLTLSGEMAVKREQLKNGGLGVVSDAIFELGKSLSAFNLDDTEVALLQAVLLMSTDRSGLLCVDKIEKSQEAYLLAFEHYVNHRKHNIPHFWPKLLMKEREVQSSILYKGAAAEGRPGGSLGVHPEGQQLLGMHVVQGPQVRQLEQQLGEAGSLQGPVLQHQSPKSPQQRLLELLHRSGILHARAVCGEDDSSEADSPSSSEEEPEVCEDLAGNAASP
Sequence of Retinoic acid receptor RXR-alpha (Homo sapiens) (P19793 whole entry, looked up, the tested form may be a part): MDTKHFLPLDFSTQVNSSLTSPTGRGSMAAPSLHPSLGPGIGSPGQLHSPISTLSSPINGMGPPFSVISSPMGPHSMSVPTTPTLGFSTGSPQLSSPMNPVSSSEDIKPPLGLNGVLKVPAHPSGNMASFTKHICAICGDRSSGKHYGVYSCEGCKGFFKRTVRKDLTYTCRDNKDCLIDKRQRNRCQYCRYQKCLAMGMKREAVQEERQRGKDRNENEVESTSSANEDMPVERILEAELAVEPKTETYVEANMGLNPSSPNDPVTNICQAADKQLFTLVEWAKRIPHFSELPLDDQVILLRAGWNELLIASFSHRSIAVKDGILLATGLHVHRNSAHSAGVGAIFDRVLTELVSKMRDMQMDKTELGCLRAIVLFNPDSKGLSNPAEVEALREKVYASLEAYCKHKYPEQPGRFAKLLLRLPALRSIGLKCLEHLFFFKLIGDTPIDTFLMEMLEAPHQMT

With `O=C(OCc1ccccc1)c1ccccc1`, the molecule was called inactive in [1], in [2], in assay [3], in assay [4], in assay [5] and in [6]. The result in assay [7], in assay [8], in assay [9], in [10], in assay [12] and in [13] was inactive. The concentration at half-maximal activity (AC50) in assay [11] was 76.8 µM (active).
In the case of `Cc1ccccc1S(N)(=O)=O`, the outcome in [14], in assay [3], in assay [6], in assay [15], in assay [7] and in assay [16] was inactive. Further, the outcome in assay [17], in assay [9], in assay [18] and in assay [11] was inactive.
Take `C=C(C)C(=O)OCCCCCC`: the result in assay [1], in [2], in assay [4], in assay [5], in assay [6] and in assay [15] was inactive. Besides, the result in [7], in assay [8], in assay [19], in assay [9], in assay [10] and in assay [18] was inactive.
For `CCCCCCCCCCC1CO1` (centres undefined), the result in assay [1], in assay [3], in [4], in assay [16], in assay [8] and in assay [17] was inactive. For the same molecule, the outcome in assay [9] and in [10] was inactive. In addition, the AC50 in [11] is 32.9 µM (active).
Take `O=C(O)c1nc(Cl)c(Cl)c(Cl)c1Cl`: the result in [4], in [5], in assay [6], in assay [15], in [7] and in [16] was inactive. The result in [9] and in assay [10] was inactive.
As to `O=[N+]([O-])c1ccccc1C(F)(F)F`, the call in [1], in [14], in assay [3], in [4], in [8] and in [19] was inactive. In addition, the call in assay [10] and in assay [18] was inactive.
In the case of `c1cc(N(CC2CO2)CC2CO2)ccc1Cc1ccc(N(CC2CO2)CC2CO2)cc1` (centres undefined), the outcome in [1], in assay [3], in assay [4], in [5], in assay [20] and in [6] was inactive. Besides, the result in assay [16], in assay [8], in [10] and in [18] was inactive. Further, the AC50 in assay [2] is 3.66 µM (active).
Consider `Cc1cc(-n2nc3ccc(Cl)cc3n2)c(O)c(C(C)(C)C)c1`, for which the molecule was called inactive in assay [2], in assay [14], in [4], in assay [5], in assay [20] and in [7]. The outcome in [16] and in assay [17] was inactive.
Regarding `Cc1cccnc1`, the result in assay [2], in [14], in [3], in assay [4], in assay [6] and in assay [15] was inactive. Moreover, the molecule was classed as inactive in assay [8], in [19], in assay [17], in assay [9], in [12] and in assay [13].
On to `O=C1CCCCCCCCCCCCCC1`, for which the molecule was classed as inactive in assay [2], in [5], in assay [6], in assay [15], in assay [7] and in assay [16]. Moreover, the molecule was called inactive in assay [10], in assay [18] and in assay [11]. The AC50 in assay [17] was 26.5 µM (active).
Regarding `C1=CCC=C1`, the molecule was classed as inactive in assay [4] and in assay [9].
For the molecule `Cc1cc(C)c(S(=O)(=O)O)cc1N=Nc1cc(S(=O)(=O)O)c2ccccc2c1O`, the call in assay [1], in assay [2], in assay [14], in [4], in assay [6] and in [15] was inactive. For the same molecule, the outcome in assay [7], in [8], in assay [9], in assay [10] and in assay [11] was inactive.
Regarding `F[B-](F)(F)F`, the molecule was called inactive in assay [3], in assay [6], in assay [19] and in [11].
Regarding `CCCCCCCCCCCCCC`, the outcome in [2], in assay [14], in assay [3], in [4], in assay [6] and in [7] was inactive. Further, the outcome in assay [17], in [10], in [11], in [12] and in assay [13] was inactive.

The term AC50 denotes the concentration giving half of the maximal activity seen.
